# Assay outcomes as filed in PubChem.
# HP1b chromo inh – HP1-beta chromodomain-methylated histone interaction inhibition | AlphaScreen HP1-beta / biotin-H3K9me3 peptide binding | Potency, µM (top dose mostly 114 µM), for the others: top-dose activity change, negative = inhibition, hits mostly inhibitors | 390,000 tested, 0.56% active; note: nearly all actives have a fitted effect of over 70% in size
#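 AlphaScreen: HP1-beta (50 nM) preformed 30 min with biotin-H3(1-18)K9me3 peptide (50 nM) in PBS pH 7.4, 0.01% Tween-20. Compound added for 30 min at RT, then streptavidin donor/nickel chelate acceptor beads (10 ug/mL) for 30 min.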
# Sfp PPTase inh – blocks B. subtilis Sfp PPTase activity; Q9F4F7; Biochemical Sfp PPTase activity, qHTS; AID 1490; Potency, µM, without a hit: largest response in the series, negative = inhibition, actives largely listed as inhibitors; 310,000 tested, 3.5% active;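 note: the enzyme is Sfp with the accession as filed and its product quenches rhodamine fluorescence; 0% = enzyme reaction without inhibitor and -100% = no enzyme wells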
#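 Buffer: 50 mM Hepes-Na pH 7.6, 10 mM MgCl2, 0.01% Nonidet P-40, 0.01% BSA. Enzyme 15 nM, pre-exposed to compound 15 min; substrates then added and fluorescence change tracked over 30 min.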
# JMJD2A Tudor inh – blocks the human JMJD2A Tudor domain | O75164 | AlphaScreen JMJD2A-Tudor / H3K4me3 peptide binding | Potency, µM (series often up to 114 µM), for inactives: top-dose activity change, negative = inhibition, most hits filed as inhibitors | 390,000 tested, 4.4% active | AID 504339; note: % is set by controls: 0 for no effect and ±100 for the full control effect; nearly all actives have a fitted effect of over 50% in size
# BAZ2B inh – inhibitors of human BAZ2B bromodomain. 360,000 tested, 4.4% active. AlphaScreen BAZ2B-H3K14Ac peptide displacement. Potency, µM (series often up to 114 µM), for the others: top-dose activity change, negative = inhibition, most hits filed as inhibitors. AID 504333; note: % is set by controls: 0 for no effect and ±100 for the full control effect; nearly all actives have a fitted effect of over 60% in size
#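 Compounds, titrated to a top concentration of 110 uM, were incubated 30 min at room temperature with preformed BAZ2B/acetyl-K14 H3 peptide complex (50 nM each). Proximity signal was measured by AlphaScreen after 20 min with beads.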
# G9a block – blocks human histone lysine methyltransferase G9a. G9a H3K9 monomethylation, AlphaScreen, 2 h. Potency, µM (series often up to 102 µM), without a hit: at the highest dose activity, negative = inhibition, actives largely listed as inhibitors. 350,000 tested, 8.8% active; note: % is set by controls: 0 for no effect and ±100 for the full control effect; nearly all actives have a fitted effect of over 75% in size
#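 G9a (20 nM) preincubated 15 min RT with compounds, then 500 nM biotinylated H3K9 peptide and 20 uM SAM added; 2 h RT reaction. Monomethyl-H3K9 product detected by AlphaScreen with anti-H3K9me1 antibody, streptavidin donor and anti-rabbit IgG acceptor beads.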
# Active calls of the source: *; ? = inconclusive; · = no result shown; ! = repeats disagree; [ ] = dose if it differs, or a comment. Shown are actives, neighbours in structure and some others; about 12% of the full set was active somewhere. Calls come from the whole dose curve; as a rule, active = well fitted curve in the direction sought with a large enough effect; inconclusive = small, poorly fitted or top-dose-only effect, or another doubt; inactive = no such curve, though single readings can be large; an effect the other way counts as inactive or inconclusive. Potency is the fitted concentration of half-maximal effect.
SMILES,HP1b chromo inh,Sfp PPTase inh,JMJD2A Tudor inh,BAZ2B inh,G9a block
Cn1c(=S)[nH]c2cc(C(=O)N3CCN(C(=O)c4ccccc4)CC3)ccc2c1=O,47%,·,79µM*,·,·
CCN(CC(=O)Nc1ccccc1C(F)(F)F)C(=O)CN1C(=O)NC2(CCCC2)C1=O,3%,·,-10%,-2%,-45%
COC(=O)C1=C(C(=O)OC)[C@@H]2N(C)c3ccc(OC)cc3[C@@]23C[C@@H](C(=O)OC)N(C(=O)c2cc(C)oc2C)C3=N1,?,3%,45µM*,·,·
CN1CCN(C(=S)NC(=O)c2ccc(Cl)cc2)CC1,?,35µM*,?,56µM*,28µM*
CCOc1ccc(N2Cc3ccccc3C2)cc1,15%,3%,-22%,·,2.5µM*
CCOC(=O)c1c(Nc2cccc(C(=O)OC)c2)nnc(-c2ccccc2)c1-c1ccccc1,-3%,·,-33%,?,?
Clc1ccc(C2=C3CCCCn4c(-c5ccccc5)c[n+](c43)C2)cc1,2%,79µM*,?,50µM*,14µM*
COc1cc(/C=C2\SC(=S)NC2=O)ccc1OS(=O)(=O)c1ccccc1,·,50µM*,·,45µM*,11µM*
COc1cccc(C(=O)NCCS(=O)(=O)N2CCOCC2)c1,13%,·,-5%,-5%,22µM*
Cc1ccc(S(=O)(=O)NC(CC(C)C)C(=O)N2CCCCCCC2)cc1 (centres undefined),5%,·,-11%,7%,-3%
CCOc1ccc2nc(N(CCCN(C)C)C(=O)c3ccc(S(=O)(=O)N4CCCC4)cc3)sc2c1,8%,-15%,-8%,?,?
Cc1ccnc2c1ccc1cccnc12,43%,·,5.6µM*,2.8µM*,13µM*
COc1cccc(NC(=O)COC(=O)C2CC2)c1,29%,·,-7%,·,·
O=C(NNc1nc2ccccc2s1)c1ccc(F)cc1,24%,-9%,-15%,6%,15%[59 µM]
CCOc1ccc(NC(=O)c2nn(-c3ccc(OC)cc3OC)c(=O)c3ccccc23)cc1,·,-19%,·,3%,8%
N#C/C(=C\c1cccnc1)C(=O)Nc1cccc2ccccc12,3%,?,-26%,3%,50µM*
Cc1ccc(Cl)cc1NC(=O)CN1CCN(C(=O)C2CCCO2)CC1 (centres undefined),12%,0%,-23%,-2%,4%[12.7 µM]
COc1ccc(Cn2c(C(=O)O)c(CNC3CCCCC3)c3ccc(C)cc32)cc1,30%,·,-9%,-30%,-25%[59 µM]
Cc1c2ccccc2nc2ccccc12,20%,·,-18%,·,·
CCOC(=O)c1ccccc1NCN1C(=O)CSC1=O,41%,-3%,-1%,-6%,-5%[59 µM]
COc1ccc(Cl)cc1S(=O)(=O)N1CCC(C(=O)N2CCOCC2)CC1,6%,3%,-15%,2%,·
O=C(NNC(=O)c1ccccc1Cl)c1ccco1,-5%,6%,-18%,-11%,6%
C/C=C\C=C/C(=O)Nc1cccc(C2=NOC3(C2)C[C@H](C(N)=O)N(C(=O)c2ccc(OC)cc2)C3)c1 (some centres undefined),?,13µM*,?,-22%,?
COc1ccc(S(N)(=O)=O)cc1C(=O)NCC(C)(C)N1CCCCC1,13%,5%,-4%,-12%,12%
N#C/C(=C/c1ccco1)c1nc2ccccc2s1,13%,-23%,-22%,-27%,?
SMILES,HP1b chromo inh,Sfp PPTase inh,JMJD2A Tudor inh,BAZ2B inh,G9a block
Nc1nc(SCC(=O)N2CCOCC2)n[nH]1,4%,-1%,3%[11.4 µM],-18%,12%[59 µM]
COc1cc([N+](=O)[O-])cc2sc(NC(C)=O)nc12,13%,40µM*,-4%,-14%,-21%[12.7 µM]
N#Cc1ccc(/C=C(\C(=O)C(=O)O)c2ccc3ccccc3n2)cc1,30%,-6%,1%,79µM*,-17%[12.7 µM]
COc1ccc(CN(Cc2ccccc2)C(=O)CN2CCN(C)CC2)cc1COc1ccc(NC(C)=O)cc1,-6%,·,35µM*,·,·
COC(=O)[C@@]1(Cc2ccc(F)cc2)[C@H]2c3cc(C(=O)N4CCCC4)n(Cc4ccc(C(F)(F)F)nc4)c3C[C@H]2CN1C(=O)c1ccccc1,5%,-2%,?,?,50µM*
CC([NH2+][O-])C(C)(C)NO (centres undefined),?,?,22µM*,?,18µM*
O=C(c1ccc(F)cc1)N1CCN(c2ccc([N+](=O)[O-])cc2-n2cccc2)CC1,-37%,8%,?,?,50µM*
O=C(CC1N=C2c3ccccc3N=C(SCc3ccc(F)cc3)N2C1=O)NCCc1ccccc1 (centres undefined),7%,·,-36%,-7%,11%[59 µM]
Cc1ccc(-n2nc(C)c3c2OC(N)=C(C#N)C3c2ccncc2)cc1 (centres undefined),1%,3%,?,-11%,45µM*
COC(=O)CN1C(=O)C(C)(C)Oc2ccc(C(=O)Nc3ccccc3F)cc21,15%,9%,-18%,-30%,9%
Cc1ccc2c(N)c(C(=O)N(c3ccccc3)c3ccccc3)sc2n1,35%,?,-5%,-13%,14µM*
COc1ccc2c(c1OC)C(=O)OC2Nc1nc(-c2ccc(-c3ccccc3)cc2)cs1 (centres undefined),?,?,?,?,40µM*
CN(C)c1ccc2c(O)cc(=O)n(C)c2c1,23%,-29%,-22%,3%,?
Cc1ccc(-c2nc(CS(=O)CC(=O)N3CCN(c4ccc(F)cc4)CC3)c(C)o2)cc1 (centres undefined),47%,4%,?,28µM*!,14µM*!
Cc1[nH]c2ccc(C(=O)N3CCCCC3)cc2c1C,16%,8%,-26%,-8%,-6%
O=C(O)CCN1C(=O)S/C(=C\c2cccnc2)C1=O,32%,11%,-11%,?,71µM*
Cc1ccc(NC(=O)CN(C)S(=O)(=O)c2ccc3[nH]c4c(c3c2)CCCC4)c(Cl)c1,6%,·,?,-30%,11µM*
COc1ccc(NC(=O)CN(C)C2CCCCC2)cc1Cl,26%,7%,-15%,1%,·
COc1ccc(C(=O)NNC(=S)NC(=O)c2cccs2)cc1,28%,24%,-21%,-12%,40µM*
O=C(O)CCN1C(=O)/C(=C/c2cn(-c3ccccc3)nc2-c2cccs2)SC1=S,?,21%,22µM*,-12%,-10%
Cc1ccc(Cn2cc(S(=O)(=O)c3ccc(Cl)cc3)c(=O)c3cc4c(cc32)OCO4)cc1,14%,·,-22%,-2%,7%[59 µM]
Cc1ccc(-n2c(C)cc(C(=O)Cn3nc(C(=O)O)c4ccccc4c3=O)c2C)cc1,-20%,-3%,?,-10%,79µM*
CCOC(=O)C1CCN(C(c2ccccn2)c2c(C)[nH]c3ccccc23)CC1 (centres undefined),?,?,?,-12%,1.4µM*
